SMILES strings stand for the structures. Records with an inconclusive call do not appear. Entries that show only a call come without a potency. The source made the active and inactive calls. Calls come from the whole dose curve; as a rule, active = well fitted cell-killing curve with a large enough effect in the repeat runs; inconclusive = weak or mixed curves, or effect the other way; inactive = flat fitted curve, though single readings scatter.

Assay [1] can be described thus: cAMP Responsive Elements (CRE) small molecule antagonists, cell-based qHTS assay: qHTS cell viability counter screen (AID 2060913). Note: nearly all actives have a fitted effect of over 40% in size. The note with it: CRE-bla HEK293T viability, CellTiter-Glo luminescence, 5 h; series mostly up to 92.4 µM. The procedure, abridged:
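Cytotoxicity read in the same wells as the CRE-bla HEK293T antagonist assay: after 3 h compound with 0.25 uM NKH477 final and 2 h beta-lactamase substrate, CellTiter-Glo luminescence measured.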

Assay [2] in a line: cAMP Responsive Elements (CRE) small molecule agonists, cell-based qHTS assay: qHTS cell viability counter screen (AID 2060914). Note: potency is the fitted concentration of half-maximal effect.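 Note: viability read after 3 h of compound exposure; nearly all actives have a fitted effect of over 50% in size.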 The note with it: CRE-bla HEK293T viability, CellTiter-Glo luminescence, 5 h; series mostly up to 92.4 µM. An outline of the steps:
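Cells are seeded and incubated 18 h, treated with compounds in DMSO for 3 h, read for the bla reporter, then given CellTiter-Glo; luminescence is measured after 30 min at room temperature.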

In the case of `CCN(N=O)C(N)=O`, the Potency entry in assay [1] and in assay [2] was “inactive” in each case.

With `CCCCCCC[CH2][Sn]([Cl])([Cl])[CH2]CCCCCCC`, the Potency result in assay [1] and in assay [2] was “inactive” in each case.

For the compound `CC(C)(c1ccccc1)c1cc(-n2nc3ccccc3n2)c(O)c(C(C)(C)c2ccccc2)c1`, the Potency entry in assay [1] and in assay [2] was “inactive” throughout.

For `Cc1ccc(N)c(C)c1`, the Potency entry in assay [1] and in assay [2] was “inactive” each time.

Consider `CCOP(=S)(OCC)Oc1cnc2ccccc2n1`, for which the Potency result in assay [1] and in assay [2] was “inactive” in each case.

Take `OCCSSCCO`: the Potency result in assay [1] and in assay [2] was “inactive” throughout.

As to `CCOP(=S)(S)OCC`, the Potency entry in assay [1] and in assay [2] was “inactive” throughout.

With `COc1ccc2c3c1O[C@H]1[C@@H](O)C=C[C@H]4[C@@H](C2)N(C)CC[C@@]341`, the Potency result in assay [1] and in assay [2] was “inactive” throughout.

Consider `CCOP(=O)(CN(CCO)CCO)OCC`, for which the Potency entry in assay [1] and in assay [2] was “inactive” in each case.

Take `c1ccc(C2CC2)c(OCC2=NCCN2)c1`: the Potency entry in assay [1] and in assay [2] was “inactive” throughout.

With `C[C@]12C=CC(=O)C=C1CC[C@@H]1[C@@H]2CC[C@@]2(C)[C@H]1CC[C@]2(C)O`, the Potency entry in assay [1] and in assay [2] was “inactive” each time.

`O=C(Cl)C(Cl)(Cl)Cl`: the Potency entry in assay [1] and in assay [2] was “inactive” in each case.

Take `O=Cc1cccc(Oc2ccccc2)c1`: the Potency result in assay [1] and in assay [2] was “inactive” each time.

Take `CC(C)CCCCCCOC(=O)c1ccccc1C(=O)OCCCCCCC(C)C`: the Potency entry in assay [1] and in assay [2] was “inactive” throughout.

As to `COC(=O)c1ccccc1N`, the Potency result in assay [1] and in assay [2] was “inactive” in each case.

On to `O=C1C(I)=CC(=C(c2cc(I)c(O)c(I)c2)c2ccccc2C(=O)O)C=C1I`, for which the Potency entry in assay [1] and in assay [2] was “inactive” each time.

`Clc1nc(Cl)nc(Nc2ccccc2Cl)n1`: the Potency entry in assay [1] and in assay [2] was “inactive” each time.

Consider `O=C(O)C(F)(F)C(F)(F)C(F)(F)C(F)(F)C(F)(F)C(F)(F)C(F)(F)C(F)(F)C(F)(F)C(F)(F)F`, for which the Potency result in assay [1] and in assay [2] was “inactive” each time.

Consider `OCCCl`, for which the Potency result in assay [1] and in assay [2] was “inactive” each time.

Turning to `CCC1(c2ccccc2)C(=O)N=C(O)NC1=O` (centres undefined), the Potency entry in assay [1] and in assay [2] was “inactive” throughout.

In the case of `O=C(CCCN1CCC(n2c(=O)[nH]c3ccccc32)CC1)c1ccc(F)cc1`, the Potency entry in assay [1] and in assay [2] was “inactive” each time.

In the case of `CN1C(=S)CN=C(c2ccccc2)c2cc(Cl)ccc21`, the Potency entry in assay [1] and in assay [2] was “inactive” throughout.

With `O=c1oc2ccccc2c(O)c1C(CC(O)c1ccc(-c2ccc(Br)cc2)cc1)c1ccccc1` (centres undefined), the Potency result in assay [1] and in assay [2] was “inactive” in each case.

In the case of `COc1cnc(OC)n2nc(NS(=O)(=O)c3c(OCC(F)F)cccc3C(F)(F)F)nc12`, the Potency entry in assay [1] and in assay [2] was “inactive” in each case.

Turning to `CNc1cnn(-c2cccc(C(F)(F)F)c2)c(=O)c1Cl`, the Potency result in assay [1] and in assay [2] was “inactive” throughout.

For `O=C(O)C(F)(F)C(F)(F)C(F)(F)C(F)(F)C(F)(F)C(F)(F)C(F)(F)F`, the Potency entry in assay [1] and in assay [2] was “inactive” each time.

For `COC(=O)c1cc(Oc2ccc(Cl)cc2Cl)ccc1[N+](=O)[O-]`, the Potency result in assay [1] and in assay [2] was “inactive” each time.

With `ClCOCCl`, the Potency result in assay [1] and in assay [2] was “inactive” each time.

As to `O=C(O)C(Cl)Cl`, the Potency result in assay [1] and in assay [2] was “inactive” in each case.

Turning to `CCOC(=O)C(c1c(O)c2ccccc2oc1=O)c1c(O)c2ccccc2oc1=O`, the Potency entry in assay [1] and in assay [2] was “inactive” throughout.

Regarding `O=S(=O)(O)C(F)(F)C(F)(F)C(F)(F)C(F)(F)C(F)(F)C(F)(F)C(F)(F)C(F)(F)F`, the Potency entry in assay [1] and in assay [2] was “inactive” throughout.

Consider `Brc1cccc(-c2ccccc2)c1`, for which the Potency result in assay [1] and in assay [2] was “inactive” each time.

For `CCCCOC(=O)CCC(=O)OCCCC`, the Potency result in assay [1] and in assay [2] was “inactive” in each case.

With `CCCCN(CCCC)SN(C)C(=O)Oc1cccc2c1OC(C)(C)C2`, the Potency entry in assay [1] and in assay [2] was “inactive” in each case.

`O=C1C(Cl)=C(Cl)C(=O)C(Cl)=C1Cl`: the Potency result in assay [1] and in assay [2] was “inactive” each time.

Consider `Fc1ccc(C2(Cn3cncn3)OC2c2ccccc2Cl)cc1` (centres undefined), for which the Potency entry in assay [1] and in assay [2] was “inactive” in each case.

As for `COCc1cnc(C2=NC(C)(C(C)C)C(=O)N2)c(C(=O)O)c1` (centres undefined), the Potency entry in assay [1] and in assay [2] was “inactive” each time.

Regarding `CCc1cc2c(s1)-n1c(C)nnc1CN=C2c1ccccc1Cl`, the Potency entry in assay [1] and in assay [2] was “inactive” throughout.

In the case of `Cn1c(-c2ccccc2)cc(-c2ccccc2)[n+]1C`, the Potency result in assay [1] and in assay [2] was “inactive” each time.

Consider `C=CCOC(=O)c1ccccc1N`, for which the Potency entry in assay [1] and in assay [2] was “inactive” throughout.

For `CCOc1nc(C(Cl)(Cl)Cl)ns1`, the Potency entry in assay [1] and in assay [2] was “inactive” in each case.

In the case of `COc1ccc2c(c1OC)C(=O)O[C@H]2[C@@H]1c2cc3c(cc2CCN1C)OCO3`, the Potency entry in assay [1] and in assay [2] was “inactive” each time.

As for `O=P(OCCCl)(OCCCl)OCCCl`, the Potency result in assay [1] and in assay [2] was “inactive” throughout.

For `O=C(O)C(Br)CBr` (centres undefined), the Potency result in assay [1] and in assay [2] was “inactive” each time.

`NNCCO`: the Potency result in assay [1] and in assay [2] was “inactive” each time.

With `CN(N=O)C(N)=O`, the Potency entry in assay [1] and in assay [2] was “inactive” in each case.

As for `C=CC(=O)OCC(CC)CCCC` (centres undefined), the Potency entry in assay [1] and in assay [2] was “inactive” throughout.

On to `O=c1oc2ccccc2c(O)c1C1CCCc2ccccc21` (centres undefined), for which the Potency entry in assay [1] and in assay [2] was “inactive” in each case.

In the case of `CCNc1nc(NC(C)C)nc(OC)n1`, the Potency result in assay [1] and in assay [2] was “inactive” in each case.

Turning to `NC(=O)CS(=O)C(c1ccccc1)c1ccccc1` (centres undefined), the Potency entry in assay [1] and in assay [2] was “inactive” each time.

Take `N#Cc1ccccn1`: the Potency result in assay [1] and in assay [2] was “inactive” each time.

In the case of `O=c1[nH]c2ccccc2n1C1CCNCC1`, the Potency entry in assay [1] was “inactive”. The Potency in assay [2] was 266 nM (active).
